Laboratory results: ChEMBL document CHEMBL1961873, “Compounds: GSK PKIS; Assays: Nanosyn kinase panel” (2012)

What was measured:
[1] = target: T1, Muscle, skeletal receptor tyrosine-protein kinase (Homo sapiens) (UniProt O15146); details: at 1 µM;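 note: reported value is the mean percent inhibition of MuSK kinase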
T1 sequence (whole entry): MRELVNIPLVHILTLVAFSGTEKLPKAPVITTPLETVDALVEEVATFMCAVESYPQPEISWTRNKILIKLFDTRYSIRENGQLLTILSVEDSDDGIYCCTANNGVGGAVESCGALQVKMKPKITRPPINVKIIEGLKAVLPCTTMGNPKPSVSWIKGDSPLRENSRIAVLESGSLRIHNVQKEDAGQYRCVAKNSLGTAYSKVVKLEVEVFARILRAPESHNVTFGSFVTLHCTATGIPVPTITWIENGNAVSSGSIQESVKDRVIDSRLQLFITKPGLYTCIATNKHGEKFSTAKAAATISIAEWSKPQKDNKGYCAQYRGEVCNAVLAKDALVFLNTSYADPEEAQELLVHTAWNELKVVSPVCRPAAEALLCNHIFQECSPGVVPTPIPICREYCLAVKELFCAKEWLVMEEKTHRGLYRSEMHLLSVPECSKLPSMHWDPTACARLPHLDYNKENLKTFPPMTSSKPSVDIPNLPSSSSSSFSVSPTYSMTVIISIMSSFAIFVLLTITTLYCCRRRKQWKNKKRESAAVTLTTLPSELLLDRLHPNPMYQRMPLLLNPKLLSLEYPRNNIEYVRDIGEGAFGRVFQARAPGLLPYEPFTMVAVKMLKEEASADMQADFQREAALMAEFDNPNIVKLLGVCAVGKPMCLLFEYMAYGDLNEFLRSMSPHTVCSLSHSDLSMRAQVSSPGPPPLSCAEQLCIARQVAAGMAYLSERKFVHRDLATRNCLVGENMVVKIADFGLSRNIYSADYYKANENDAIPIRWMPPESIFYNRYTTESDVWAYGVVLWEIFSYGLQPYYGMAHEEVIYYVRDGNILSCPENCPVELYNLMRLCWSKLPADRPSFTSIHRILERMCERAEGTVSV

[2] = target: Platelet-derived growth factor receptor alpha (Homo sapiens) (UniProt P16234); details: at 0.1 µM
[3] = target: Platelet-derived growth factor receptor alpha (Homo sapiens) (UniProt P16234); details: at 1 µM
[4] = test system: Platelet-derived growth factor receptor alpha (Homo sapiens), P16234 [D842V]; details: at 0.1 µM
[5] = test system: Platelet-derived growth factor receptor alpha (Homo sapiens), P16234 [D842V]; details: at 1 µM
[6] = test system: Platelet-derived growth factor receptor alpha (Homo sapiens), P16234 [T674I]; details: at 0.1 µM
[7] = test system: Platelet-derived growth factor receptor alpha (Homo sapiens), P16234 [T674I]; details: at 1 µM
[8] = test system: Platelet-derived growth factor receptor alpha (Homo sapiens), P16234 [V561D]; details: at 0.1 µM
[9] = test system: Platelet-derived growth factor receptor alpha (Homo sapiens), P16234 [V561D]; details: at 1 µM
[10] = target: Platelet-derived growth factor receptor beta (Homo sapiens) (UniProt P09619); details: at 0.1 µM
[11] = target: Platelet-derived growth factor receptor beta (Homo sapiens) (UniProt P09619); details: at 1 µM
[12] = target: Tyrosine-protein kinase FRK (Homo sapiens) (UniProt P42685); details: at 0.1 µM
[13] = target: Tyrosine-protein kinase FRK (Homo sapiens) (UniProt P42685); details: at 1 µM
[14] = target: Protein-tyrosine kinase 2-beta (Homo sapiens) (UniProt Q14289); details: at 0.1 µM
[15] = target: Protein-tyrosine kinase 2-beta (Homo sapiens) (UniProt Q14289); details: at 1 µM
[16] = target: Proto-oncogene tyrosine-protein kinase receptor Ret (Homo sapiens) (UniProt P07949); details: at 0.1 µM
[17] = test system: Proto-oncogene tyrosine-protein kinase receptor Ret (Homo sapiens), P07949 [V804L]; details: at 0.1 µM
[18] = test system: Proto-oncogene tyrosine-protein kinase receptor Ret (Homo sapiens), P07949 [V804L]; details: at 1 µM
[19] = test system: Proto-oncogene tyrosine-protein kinase receptor Ret (Homo sapiens), P07949 [Y791F]; details: at 0.1 µM
[20] = target: Proto-oncogene tyrosine-protein kinase receptor Ret (Homo sapiens) (UniProt P07949); details: at 1 µM

Platelet-derived growth factor receptor beta (Homo sapiens), sequence (P09619 whole entry): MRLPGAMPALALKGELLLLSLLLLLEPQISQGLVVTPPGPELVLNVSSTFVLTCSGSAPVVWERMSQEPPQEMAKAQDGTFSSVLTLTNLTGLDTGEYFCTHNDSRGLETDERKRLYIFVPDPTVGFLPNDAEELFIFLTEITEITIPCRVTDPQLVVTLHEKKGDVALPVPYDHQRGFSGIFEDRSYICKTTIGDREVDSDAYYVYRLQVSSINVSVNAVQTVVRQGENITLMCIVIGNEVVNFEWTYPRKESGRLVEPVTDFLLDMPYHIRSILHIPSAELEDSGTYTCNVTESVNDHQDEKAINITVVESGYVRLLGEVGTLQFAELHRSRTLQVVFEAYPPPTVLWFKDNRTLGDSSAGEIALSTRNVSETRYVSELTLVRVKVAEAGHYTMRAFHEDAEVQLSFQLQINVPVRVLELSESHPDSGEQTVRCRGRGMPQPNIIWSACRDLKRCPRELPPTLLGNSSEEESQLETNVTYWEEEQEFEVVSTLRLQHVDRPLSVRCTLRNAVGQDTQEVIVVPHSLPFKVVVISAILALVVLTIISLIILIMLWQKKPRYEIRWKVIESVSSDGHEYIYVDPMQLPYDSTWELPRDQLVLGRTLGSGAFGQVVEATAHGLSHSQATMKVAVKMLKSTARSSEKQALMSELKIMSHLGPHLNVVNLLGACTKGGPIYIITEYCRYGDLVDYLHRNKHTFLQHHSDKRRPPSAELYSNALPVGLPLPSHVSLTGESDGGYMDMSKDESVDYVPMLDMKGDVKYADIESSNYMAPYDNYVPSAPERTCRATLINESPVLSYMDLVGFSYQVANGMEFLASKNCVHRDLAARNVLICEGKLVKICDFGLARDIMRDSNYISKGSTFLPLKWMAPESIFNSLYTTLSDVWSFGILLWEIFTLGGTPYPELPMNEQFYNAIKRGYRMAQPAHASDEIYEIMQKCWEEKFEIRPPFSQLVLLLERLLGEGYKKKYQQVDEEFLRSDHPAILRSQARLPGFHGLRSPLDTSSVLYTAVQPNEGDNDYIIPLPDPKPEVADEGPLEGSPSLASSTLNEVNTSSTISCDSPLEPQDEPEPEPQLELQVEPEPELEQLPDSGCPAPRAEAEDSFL
Platelet-derived growth factor receptor alpha (Homo sapiens), P16234 [V561D], sequence (P16234 whole entry V561D): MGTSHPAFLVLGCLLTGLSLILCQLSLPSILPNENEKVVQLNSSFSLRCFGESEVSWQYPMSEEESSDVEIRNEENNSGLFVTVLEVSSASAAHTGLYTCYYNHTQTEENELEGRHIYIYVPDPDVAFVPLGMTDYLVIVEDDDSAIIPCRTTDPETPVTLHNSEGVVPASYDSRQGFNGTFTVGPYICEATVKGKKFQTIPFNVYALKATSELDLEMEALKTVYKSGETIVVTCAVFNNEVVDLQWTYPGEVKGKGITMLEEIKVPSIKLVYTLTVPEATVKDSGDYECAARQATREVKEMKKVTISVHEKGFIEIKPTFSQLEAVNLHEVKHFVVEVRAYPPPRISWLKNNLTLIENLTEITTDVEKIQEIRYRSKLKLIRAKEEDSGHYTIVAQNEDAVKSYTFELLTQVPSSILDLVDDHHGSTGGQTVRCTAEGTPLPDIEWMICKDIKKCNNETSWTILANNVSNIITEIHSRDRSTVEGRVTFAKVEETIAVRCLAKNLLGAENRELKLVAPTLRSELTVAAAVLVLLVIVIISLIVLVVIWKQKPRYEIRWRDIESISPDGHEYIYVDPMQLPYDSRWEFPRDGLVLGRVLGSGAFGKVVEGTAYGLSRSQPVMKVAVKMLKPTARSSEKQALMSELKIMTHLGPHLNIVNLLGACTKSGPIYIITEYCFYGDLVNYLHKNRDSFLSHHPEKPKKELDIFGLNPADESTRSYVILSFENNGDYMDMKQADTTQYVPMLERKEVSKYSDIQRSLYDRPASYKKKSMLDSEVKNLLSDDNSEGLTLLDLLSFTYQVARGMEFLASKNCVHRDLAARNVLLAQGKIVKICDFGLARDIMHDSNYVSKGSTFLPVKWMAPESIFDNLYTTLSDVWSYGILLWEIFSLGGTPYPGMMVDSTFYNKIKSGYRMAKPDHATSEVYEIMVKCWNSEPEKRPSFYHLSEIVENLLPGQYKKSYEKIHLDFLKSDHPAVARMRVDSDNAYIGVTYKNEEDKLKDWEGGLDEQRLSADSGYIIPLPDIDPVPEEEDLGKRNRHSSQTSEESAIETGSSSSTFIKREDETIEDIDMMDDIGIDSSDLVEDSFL
Proto-oncogene tyrosine-protein kinase receptor Ret (Homo sapiens), sequence (P07949 whole entry): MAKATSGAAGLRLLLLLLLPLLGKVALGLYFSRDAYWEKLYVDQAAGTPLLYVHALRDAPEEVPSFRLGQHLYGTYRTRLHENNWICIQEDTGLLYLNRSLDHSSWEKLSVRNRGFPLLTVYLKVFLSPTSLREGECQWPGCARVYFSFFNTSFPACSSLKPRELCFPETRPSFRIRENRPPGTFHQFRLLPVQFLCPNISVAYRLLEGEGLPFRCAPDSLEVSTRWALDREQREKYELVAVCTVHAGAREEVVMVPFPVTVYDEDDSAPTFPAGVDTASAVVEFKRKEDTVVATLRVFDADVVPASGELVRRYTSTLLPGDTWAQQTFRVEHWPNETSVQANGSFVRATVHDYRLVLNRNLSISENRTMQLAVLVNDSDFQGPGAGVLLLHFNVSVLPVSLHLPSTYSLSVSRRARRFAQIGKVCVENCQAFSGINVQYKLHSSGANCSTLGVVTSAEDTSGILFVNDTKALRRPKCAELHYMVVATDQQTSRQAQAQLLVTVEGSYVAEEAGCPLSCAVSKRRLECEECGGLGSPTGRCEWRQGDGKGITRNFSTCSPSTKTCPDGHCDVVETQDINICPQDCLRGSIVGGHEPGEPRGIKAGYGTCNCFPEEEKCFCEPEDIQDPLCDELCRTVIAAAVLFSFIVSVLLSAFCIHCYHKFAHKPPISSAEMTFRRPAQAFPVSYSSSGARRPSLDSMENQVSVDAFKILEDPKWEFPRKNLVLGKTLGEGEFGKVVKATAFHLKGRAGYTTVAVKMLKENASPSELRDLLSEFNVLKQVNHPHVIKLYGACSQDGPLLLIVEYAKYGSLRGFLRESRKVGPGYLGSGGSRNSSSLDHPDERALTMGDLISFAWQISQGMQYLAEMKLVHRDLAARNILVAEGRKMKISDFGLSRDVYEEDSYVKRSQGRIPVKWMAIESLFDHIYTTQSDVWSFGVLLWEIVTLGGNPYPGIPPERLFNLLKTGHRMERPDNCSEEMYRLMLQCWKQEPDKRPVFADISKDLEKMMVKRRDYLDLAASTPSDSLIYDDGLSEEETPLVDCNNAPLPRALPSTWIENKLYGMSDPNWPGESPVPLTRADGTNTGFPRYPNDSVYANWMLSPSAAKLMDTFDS
Proto-oncogene tyrosine-protein kinase receptor Ret (Homo sapiens), P07949 [Y791F], sequence (P07949 whole entry Y791F): as the sequence (P07949 whole entry) above, with Y791F counted along it
Tyrosine-protein kinase FRK (Homo sapiens), sequence (P42685 whole entry): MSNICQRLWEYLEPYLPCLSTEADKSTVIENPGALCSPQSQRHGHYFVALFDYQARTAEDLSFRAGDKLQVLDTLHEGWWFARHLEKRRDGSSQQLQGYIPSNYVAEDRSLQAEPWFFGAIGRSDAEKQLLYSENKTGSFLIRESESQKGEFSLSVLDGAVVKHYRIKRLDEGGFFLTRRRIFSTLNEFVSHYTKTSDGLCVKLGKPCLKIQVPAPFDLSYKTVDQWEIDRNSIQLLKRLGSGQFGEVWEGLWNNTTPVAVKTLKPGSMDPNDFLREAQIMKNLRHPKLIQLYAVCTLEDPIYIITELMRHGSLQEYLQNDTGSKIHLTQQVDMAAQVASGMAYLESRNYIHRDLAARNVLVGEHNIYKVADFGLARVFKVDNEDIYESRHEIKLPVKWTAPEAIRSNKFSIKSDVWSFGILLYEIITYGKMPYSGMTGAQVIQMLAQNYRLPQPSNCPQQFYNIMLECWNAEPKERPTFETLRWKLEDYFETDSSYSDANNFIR

Compound	inhibition [1] [%]	inhibition [2] [%]	inhibition [3] [%]	inhibition [4] [%]	inhibition [5] [%]	inhibition [6] [%]	inhibition [7] [%]	inhibition [8] [%]	inhibition [9] [%]	inhibition [10] [%]	inhibition [11] [%]	inhibition [12] [%]	inhibition [13] [%]	inhibition [14] [%]	inhibition [15] [%]	inhibition [16] [%]	inhibition [17] [%]	inhibition [18] [%]	inhibition [19] [%]	inhibition [20] [%]
COc1ccc(-c2nn3ncccc3c2-c2ccnc(Nc3cccc(C(F)(F)F)c3)n2)cc1	1.14	1	5.9	1.64	3.19	2.26	5.13	1.12	5.31	-0.23	5.95	1.12	2.91	6.13	6.4	2.63	2.06	3.74	3.38	
O=S(=O)(CCOCc1ccc(-c2ccc3ncnc(Nc4ccc(OCc5cccc(F)c5)c(Cl)c4)c3c2)o1)c1ccccc1	5.38	4.21	10	0.75	1.61	6.02	8.5	3.15	3.68	2.33	7.33	1.09	0.79	4.11	8.55	5.25	6.3	10.1	7.95	5.38
CC(C)c1ccc2c(c1)NC(=O)/C2=N/Nc1ccc(S(N)(=O)=O)cc1	3.81	6.3	34.2	1.62	17.2	6.18	48.9	21.5	52.3	4.34	29.8	-0.9	2.77			8.25	1.58	6.41	4.75	34
[O-][S+]1CCN(Cc2ccc(-c3ccc4ncnc(Nc5ccc(OCc6ccccc6)c(Cl)c5)c4c3)o2)CC1	1.01	6.03	11.8	0.45	1.95	3.64	7.9	3.07	6.09	3.07	4.43	0.22	1.48	6.05	1.47	3.12	2.69	3.13	4.06	3.49
Cc1ccc2c(c1)/C(=N/Nc1ccc(S(N)(=O)=O)cc1)C(=O)N2	16.2	12.2	37.7	2.85	13.1	11.5	70.2	21.8	52.3	8.12	31.7	-0.61	0.7	1.76	0.28	3.85	7.64	35.4	8.06	18.8
Nc1nccc(-c2c(-c3ccc(F)cc3)nn3cc(C(F)(F)F)ccc23)n1	-0.61	5.02	5.93	0.17	0.96	-0.84	1.89	1.05	1.99	0.39	2.13	-1.38	1.04			2.76	0.95	0.97	-0.45	-0.03
Cc1ccc(NC(=O)CC2CC2)cc1-c1ccc(C(=O)NCC2CC2)cc1	5.33	8.04	13.8	2.79	4.37	3.52	9.3	4.68	5.09	4.05	8.86	2.5	2.58	5.55	9.67	4.79	2.68	10	7.7	9.25
CN1CCN(C(=O)c2ccc(NC(=O)Nc3ccc(N(C)c4ccnc(Nc5ccc(CS(C)(=O)=O)cc5)n4)cc3)cc2)CC1	38.9	59.9	77.5	7.23	46.1	67.2	85.5	75.2	94.1	60.3	79.3	1.47	4.04	29.2	88.6	38.8	27.2	67.1	60.7	76.8
CN(C)C(=O)O[C@H]1CN[C@H](C#Cc2cc3ncnc(Nc4ccc(OCc5cccc(F)c5)c(Cl)c4)c3s2)C1	3.36	6.77	11.1	3.09	1.15	5.6	4.48	4.17	7.24	2.18	6.43	1.37	1.4	6.18	3.98	4.97	3.2	4.12	3.68	19.5
COC(=O)c1cncc(/C=C/c2c(C)cc(O)cc2C)c1	3.88	14.8	42.8	0.7	7.7	3.58	6.85	27	54.8	9.77	36.7	2.26	6.54	9.3	10.1	2.45	2.74	7.8	0.65	5.3
c1ccc(Cc2nc3ccc(Nc4ncnc5ccccc45)cc3[nH]2)cc1	3.78	8.25	17	-0.75	1	3.02	5.74	3.34	12.9	4.81	14.8	2.62	0.81	2.62	13.4	4.63	2.59	9.82	3.35	9.44
O=C(Nc1ccc(Oc2ccc3[nH]c(NC(=O)c4ccco4)nc3c2)cc1)Nc1cc(C(F)(F)F)ccc1F	83.5	68	85	4.64	31	43.8	95.8	73.2	95.4	12.1	58.3	0.19	2.9	0.95	12.9	77.7	45.6	75.7	50.9	84.2
CCn1c(-c2nonc2N)nc2ccc(F)cc21	3.46	9.43	8.14	3.01	3.62	8.13	10.2	5.36	2.86	5.06	4.28	2.61	1.89			6.24	3.33	15.8	6.33	5.07
Cc1cc(-c2ccccn2)cc(C)c1/C=C/c1cncc(-c2nn[nH]n2)c1	5.02	4.62	15.4	-0.56	2.51	4.3	8.72	3.13	7.97	4.53	13.4	1.59	4.57	3.75	13.3	5.88	3.85	5.09	5.19	5.38
